Results reported in PubChem BioAssay (Tox21).
“And” between values parts separate entries of the source, which are not always exact repeats. Equal values may be shown once. Results filed as inconclusive are left out. Entries that show only a call come without a potency. A structure can be active in one record and inactive in another. The source made the active and inactive calls. Unless noted, calls come from the whole dose curve.

Assays:
[1] = Nuclear factor erythroid 2-related factor 2/antioxidant responsive element (Nrf2/ARE) small molecule agonists: qHTS cell viability counter screen in human keratinocytes (AID 1919968; active = well fitted curve in the direction sought with a large enough effect in the repeat runs; an effect the other way counts as inactive or inconclusive; note: nearly all actives have a fitted effect of over 55% in size; note: potency is the fitted concentration of half-maximal effect)
Summary of the method: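 Stably transfected HaCaT (KeratinoSens), 1,500/well. Test agents in DMSO were applied for 23 h, 37 C/5% CO2. CellTiter-Fluor was incubated 1 h before the fluorescence read.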

[2] = Nuclear factor erythroid 2-related factor 2/antioxidant responsive element (Nrf2/ARE) small molecule agonists: luciferase reporter gene qHTS assay in human keratinocytes (AID 1919969); note: nearly all actives have a fitted effect of over 35% in size
[3] = target: Gonadotropin-releasing hormone receptor (Homo sapiens) (UniProt P30968); assay: Human gonadotropin-releasing hormone receptor (GnRHR) small molecule agonists, calcium flux assay in GnRHR-HEK293 cells (AID 1920063); note: nearly all actives have a fitted effect of over 35% in size
Sequence of Gonadotropin-releasing hormone receptor (Homo sapiens) (P30968 whole entry, looked up): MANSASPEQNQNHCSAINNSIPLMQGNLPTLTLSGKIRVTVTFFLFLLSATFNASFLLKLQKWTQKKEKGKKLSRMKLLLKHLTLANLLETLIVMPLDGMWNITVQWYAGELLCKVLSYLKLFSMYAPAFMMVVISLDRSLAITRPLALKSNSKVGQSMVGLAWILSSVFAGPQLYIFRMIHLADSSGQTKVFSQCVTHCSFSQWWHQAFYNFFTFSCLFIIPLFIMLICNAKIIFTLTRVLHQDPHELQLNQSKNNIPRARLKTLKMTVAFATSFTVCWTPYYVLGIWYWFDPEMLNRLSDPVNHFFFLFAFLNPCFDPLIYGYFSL
Summary of the method: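 Stable human GnRHR HEK293 line. 18 h plating, then calcium dye for 1 h at 37 C. Agonist-mode compound addition from DMSO stocks; fluorescence monitored 3 min.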

[4] = target: KiSS-1 receptor (Homo sapiens) (UniProt Q969F8); assay: Human kisspeptin (KISS1R) small molecule agonists, calcium flux assay in KISS1R-HEK293 cells (AID 1920064; active = well fitted curve in the direction sought with a large enough effect in the repeat runs; an effect the other way counts as inactive or inconclusive)
Sequence of KiSS-1 receptor (Homo sapiens) (Q969F8 whole entry, looked up): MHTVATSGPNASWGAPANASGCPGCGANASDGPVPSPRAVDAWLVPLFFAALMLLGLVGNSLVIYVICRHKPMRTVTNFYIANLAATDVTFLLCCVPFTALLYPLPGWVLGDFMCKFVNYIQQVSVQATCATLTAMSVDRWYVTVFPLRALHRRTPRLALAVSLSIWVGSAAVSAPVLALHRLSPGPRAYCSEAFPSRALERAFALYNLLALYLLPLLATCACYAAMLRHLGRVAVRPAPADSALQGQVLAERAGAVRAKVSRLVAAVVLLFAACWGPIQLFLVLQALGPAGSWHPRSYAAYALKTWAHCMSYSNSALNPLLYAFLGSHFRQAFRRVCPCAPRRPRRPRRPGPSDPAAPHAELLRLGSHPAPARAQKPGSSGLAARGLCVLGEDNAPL
Summary of the method: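 After overnight (18 h) culture at 37 C/5% CO2, human KISS1R-HEK293 cells received calcium dye for 1 h, then test compound; emission at 540 nm (excitation 480 nm) was tracked for 3 min.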

[5] = p53 small molecule agonists, cell-based qHTS assay with human liver microsomes (AID 1963577);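 note: p53 response element beta-lactamase reporter cells with liver microsomes plus NADPH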
Summary of the method: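 p53RE-bla cells, 4,000/well, compound added after 5 h, with human liver microsomes 0.5 mg/mL and NADPH 0.5 mg/mL final; 16 h at 37 C, then LiveBLAzer 2 h RT, fluorescence.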

[6] = p53 small molecule agonists, cell-based qHTS assay with human liver microsomes: qHTS cell viability counter screen (AID 1963579); note: nearly all actives have a fitted effect of over 45% in size
Summary of the method: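 p53RE-bla cells, 4,000/well, dosed 5 hours after plating, with human liver microsomes (0.5 mg/mL final) plus NADPH (0.5 mg/mL final), 16 hours at 37 C. Viability read as CellTiter-Glo luminescence after 30 min at room temperature.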

[7] = p53 small molecule agonists, cell-based qHTS assay with rat liver microsomes: qHTS cell viability counter screen (AID 1963580); note: nearly all actives have a fitted effect of over 45% in size
Summary of the method: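 Cytotoxicity counter screen: intracellular ATP measured by CellTiter-Glo luminescence in the same wells as the beta-lactamase reporter read, on HCT-116 p53RE-bla cells exposed 16 h at 37 C to compounds with rat liver microsomes and NADPH, each 0.5 mg/mL final.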

[8] = p53 small molecule agonists, cell-based qHTS assay: qHTS cell viability counter screen (AID 1963581); note: nearly all actives have a fitted effect of over 45% in size
Summary of the method: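 qHTS counter screen: 16 h compound exposure at 37 C of p53RE-bla HCT-116 cells (4,000 per well, seeded 5 h prior), cell viability by ATP luminescence.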

[9] = p53 small molecule agonists, cell-based qHTS assay (AID 1963582; active = well fitted activation curve with a large enough effect in the signal ratio in the repeat runs, not every such curve was filed as active; the % refers to the signal ratio)
Summary of the method: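 Measured: fluorescence from cleaved LiveBLAzer substrate. System: p53RE-bla cells, 16 h compound treatment at 37 C, 2 h substrate step at room temperature.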

[10] = target: 5-hydroxytryptamine receptor 2A (Homo sapiens) (UniProt P28223); assay: 5-hydroxytryptamine receptor 2A (HTR2A) small molecule antagonists, cell-based qHTS assay (AID 1963586); note: nearly all actives have a fitted effect of over 45% in size
Sequence of 5-hydroxytryptamine receptor 2A (Homo sapiens) (P28223 whole entry, looked up): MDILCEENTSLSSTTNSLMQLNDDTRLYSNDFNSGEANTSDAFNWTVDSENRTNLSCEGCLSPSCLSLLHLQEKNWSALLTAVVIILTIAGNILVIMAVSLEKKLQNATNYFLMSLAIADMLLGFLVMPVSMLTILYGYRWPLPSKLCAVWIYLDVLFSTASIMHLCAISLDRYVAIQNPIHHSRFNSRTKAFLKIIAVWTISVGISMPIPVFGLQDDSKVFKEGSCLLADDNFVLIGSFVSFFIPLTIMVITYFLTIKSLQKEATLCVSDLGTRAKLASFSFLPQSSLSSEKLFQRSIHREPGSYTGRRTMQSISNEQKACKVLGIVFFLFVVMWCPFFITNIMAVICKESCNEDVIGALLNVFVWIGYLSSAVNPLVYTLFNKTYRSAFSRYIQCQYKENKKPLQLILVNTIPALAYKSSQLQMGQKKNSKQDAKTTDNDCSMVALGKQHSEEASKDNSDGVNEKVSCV
Summary of the method: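 CHO cells stably expressing human HTR2A were plated for 18 h at 37 C, then loaded with calcium dye for 1 h. Compounds were preincubated 5 min at room temperature before DOI (4 nM solution) was added. Kinetic fluorescence was read for 3 min.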

[11] = target: 5-hydroxytryptamine receptor 2A (Homo sapiens) (UniProt P28223); assay: 5-hydroxytryptamine receptor 2A (HTR2A) small molecule agonists, cell-based qHTS assay (AID 1963587); note: nearly all actives have a fitted effect of over 30% in size
Summary of the method: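 CHO cells stably expressing human HTR2A, plated 18 h, loaded with calcium dye 1 h at 37 C. Agonist mode: compounds added and intracellular calcium fluorescence recorded kinetically for 2 min at 1 sec intervals.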

[12] = target: Muscarinic acetylcholine receptor M1 (Homo sapiens) (UniProt P11229); assay: Cholinergic receptor muscarinic 1 (CHRM1) small molecule antagonists, cell-based qHTS assay (AID 1963588); note: nearly all actives have a fitted effect of over 40% in size; note: potency is the fitted concentration of half-maximal effect
Sequence of Muscarinic acetylcholine receptor M1 (Homo sapiens) (P11229 whole entry, looked up): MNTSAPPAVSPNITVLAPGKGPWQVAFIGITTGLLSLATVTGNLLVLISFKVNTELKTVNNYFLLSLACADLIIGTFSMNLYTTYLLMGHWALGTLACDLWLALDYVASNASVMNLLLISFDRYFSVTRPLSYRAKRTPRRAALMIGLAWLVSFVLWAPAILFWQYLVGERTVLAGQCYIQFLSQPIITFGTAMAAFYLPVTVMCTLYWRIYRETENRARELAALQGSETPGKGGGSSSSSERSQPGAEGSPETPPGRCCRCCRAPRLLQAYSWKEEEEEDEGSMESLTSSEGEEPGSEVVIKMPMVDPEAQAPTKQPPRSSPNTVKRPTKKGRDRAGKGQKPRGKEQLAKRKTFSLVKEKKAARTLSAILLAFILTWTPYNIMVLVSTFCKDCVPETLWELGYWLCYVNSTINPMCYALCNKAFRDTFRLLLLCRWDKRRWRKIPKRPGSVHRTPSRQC
Summary of the method: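 Compounds were tested at 15 concentrations in three independent runs. Dye-loaded CHRM1-CHO cells were exposed 5 min at room temperature before stimulation by acetylcholine added at 50nM. Intracellular calcium was read kinetically on FDSS for 3 min.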

[13] = target: Muscarinic acetylcholine receptor M1 (Homo sapiens) (UniProt P11229); assay: Cholinergic receptor muscarinic 1 (CHRM1) small molecule agonists, cell-based qHTS assay (AID 1963589); note: nearly all actives have a fitted effect of over 35% in size
Summary of the method: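 Kinetic fluorescence (1 s intervals) of calcium-sensitive dye in human M1 CHO cells after compound addition; cells pre-incubated 18 h at 37 C/5% CO2 and dye-loaded 1 h.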

[14] = cAMP Responsive Elements (CRE) small molecule agonists, cell-based qHTS assay (AID 1963590)
Summary of the method: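 Test agents in DMSO were incubated 3 h at 37 C/5% CO2 with CRE-bla HEK 293T cells seeded 18 h earlier; LiveBLAzer B/G FRET substrate was added and read after 2 h at room temperature.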

[15] = cAMP Responsive Elements (CRE) small molecule antagonists, cell-based qHTS assay (AID 1963591; active = well fitted inhibition curve with a large enough effect in the signal ratio in the repeat runs, not every such curve was filed as active; the % refers to the signal ratio)
Summary of the method: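 Reporter line CRE-bla HEK 293T in dialyzed-FBS DMEM; cells preincubated 18 h, treated 3 h with compound plus NKH477 (0.25 uM final); LiveBLAzer FRET, 2 h RT.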

[16] = target: Beta-2 adrenergic receptor (Homo sapiens) (UniProt P07550); assay: Adrenergic beta2 receptor (ADRB2) small molecule antagonists, cell-based qHTS assay (AID 1963592); note: nearly all actives have a fitted effect of over 50% in size; note: potency is the fitted concentration of half-maximal effect
Sequence of Beta-2 adrenergic receptor (Homo sapiens) (P07550 whole entry, looked up): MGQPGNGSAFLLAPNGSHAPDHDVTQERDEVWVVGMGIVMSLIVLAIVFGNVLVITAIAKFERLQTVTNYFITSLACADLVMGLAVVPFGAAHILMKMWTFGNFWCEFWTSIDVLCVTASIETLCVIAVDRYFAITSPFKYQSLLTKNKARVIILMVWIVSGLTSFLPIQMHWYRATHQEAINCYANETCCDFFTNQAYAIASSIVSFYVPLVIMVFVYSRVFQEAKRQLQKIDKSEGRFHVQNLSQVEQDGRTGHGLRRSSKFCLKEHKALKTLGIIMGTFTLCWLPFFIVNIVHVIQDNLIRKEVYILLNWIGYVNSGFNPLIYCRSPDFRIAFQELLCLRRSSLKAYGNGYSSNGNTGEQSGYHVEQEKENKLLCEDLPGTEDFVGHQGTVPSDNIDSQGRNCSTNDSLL
Summary of the method: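 Assay format: CHO-ADRB2 cells, 18-20hr seeding at 37C/5% CO2, then compound plus 1nM isoproterenol agonist mix for 0.5hr RT. Homogeneous time-resolved fluorescence cAMP detection after 1hr, expressed as 665/615 nm ratio.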

[17] = target: Beta-2 adrenergic receptor (Homo sapiens) (UniProt P07550); assay: Adrenergic beta2 receptor (ADRB2) small molecule agonists, cell-based qHTS assay (AID 1963593);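 note: CHO cells stably overexpressing human ADRB2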
Summary of the method: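 CHO cells stably over-expressing ADRB2 were plated overnight at 37C, then dosed with compounds plus a stimulation mix containing 100uM IBMX and 25uM Ro-20-1724 for 0.5hr at room temperature. cAMP was measured by HTRF competition, 1hr.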

[18] = target: D(2) dopamine receptor (Homo sapiens) (UniProt P14416); assay: Dopamine D2 receptor (DRD2) small molecule agonists, cell-based qHTS assay (AID 1963594); note: nearly all actives have a fitted effect of over 35% in size
Sequence of D(2) dopamine receptor (Homo sapiens) (P14416 whole entry, looked up): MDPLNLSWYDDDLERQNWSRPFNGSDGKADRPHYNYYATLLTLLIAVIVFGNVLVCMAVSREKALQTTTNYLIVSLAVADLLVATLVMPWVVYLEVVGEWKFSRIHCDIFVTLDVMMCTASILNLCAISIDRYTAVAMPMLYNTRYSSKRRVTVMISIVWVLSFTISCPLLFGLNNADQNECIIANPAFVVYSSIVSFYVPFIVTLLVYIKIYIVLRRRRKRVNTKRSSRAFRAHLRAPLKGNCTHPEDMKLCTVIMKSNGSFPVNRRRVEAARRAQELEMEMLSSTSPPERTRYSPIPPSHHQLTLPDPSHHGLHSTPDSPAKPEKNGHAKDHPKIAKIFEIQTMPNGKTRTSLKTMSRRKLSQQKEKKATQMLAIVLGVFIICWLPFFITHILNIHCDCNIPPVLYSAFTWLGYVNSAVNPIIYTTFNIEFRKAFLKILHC
Summary of the method: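 HEK293 cells stably expressing human DRD2, pre-treated with PDE inhibitor Ro20-1724 (0.1 mM final) and compound 10 min at room temperature, then stimulated with NKH477 (200nM […]) for 30 min. cAMP read by HTRF (665/620 nm).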

[19] = target: D(2) dopamine receptor (Homo sapiens) (UniProt P14416); assay: Dopamine D2 receptor (DRD2) small molecule antagonists, cell-based qHTS assay (AID 1963595; active = well fitted inhibition curve with a large enough effect in the signal ratio in the repeat runs, with a control signal flat; the % refers to the signal ratio)
Summary of the method: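 Antagonism was scored as restored cAMP in HEK293-DRD2 cells. These cells were stimulated with 200 nM NKH477 and 12 nM quinpirole for 30 min at room temperature, in the presence of 0.1 mM Ro20-1724.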

[20] = G protein-coupled receptor (GPCR) small molecule agonists, calcium flux assay: HEK293 wild type cell line counter screen (AID 1920065)
Summary of the method: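 Following 18 h incubation at 37 C/5% CO2, plates got calcium dye for 1 h; compounds, ATP or DMSO were then pinned in and fluorescence followed kinetically (480/540 nm).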

SMILES | Potency [1] | Potency [2] | Potency [3] | Potency [4] | Potency [5] | Potency [6] | Potency [7] | Potency [8] | Potency [9] | Potency [10] | Potency [11] | Potency [12] | Potency [13] | Potency [14] | Potency [15] | Potency [16] | Potency [17] | Potency [18] | Potency [19] | Potency [20]
CC(C)(C)C(=O)C(Oc1ccc(Cl)cc1)n1ccnc1 (stereo not given) | inactive | inactive | inactive | inactive | inactive | inactive | inactive | inactive | inactive | inactive | inactive | inactive | inactive | inactive | inactive | inactive | inactive | inactive | inactive | 
NCc1cccc(CN)c1 | inactive | inactive | inactive | inactive | inactive | inactive | inactive | inactive | inactive | inactive | inactive | 42.1 µM (active) | inactive | inactive | inactive | inactive |  | inactive | inactive | 
Oc1ccc(O)c2c(O)cccc12 | inactive | inactive | inactive | inactive | inactive | inactive | inactive | inactive | inactive | inactive | inactive | inactive | inactive | inactive | inactive |  |  | inactive | inactive | 
CCOC(=O)N1CCC(=C2c3ccc(Cl)cc3CCc3cccnc32)CC1 | 68.6 µM (active) and 26.6 µM (active) | inactive | inactive | inactive |  |  |  | inactive |  |  |  |  |  | inactive | inactive | 54.5 µM (active) |  | inactive | inactive | inactive
CCC(N)(CO)CO | inactive | inactive | inactive | inactive | inactive | inactive | inactive | inactive | inactive | inactive | inactive | inactive | inactive | inactive | inactive | inactive | inactive | inactive | inactive | 
O=C(CCS)OCC(COC(=O)CCS)(COC(=O)CCS)COC(=O)CCS | inactive | inactive | inactive | inactive | inactive | inactive | inactive | inactive | inactive | inactive | inactive | inactive | inactive | inactive | inactive | inactive |  | inactive |  | 
CCOc1ccc(N)c([N+](=O)[O-])c1 | inactive | inactive | inactive | inactive | inactive | inactive | inactive | inactive | inactive | inactive | inactive | inactive | inactive | inactive | inactive |  | inactive | inactive | inactive | 
CC(C)C(=O)C(C)C | inactive | inactive | inactive | inactive | inactive | inactive | inactive | inactive | inactive | inactive | inactive | inactive | inactive | inactive | inactive | inactive |  | inactive | inactive | 
Cc1ccc(C)cc1 | inactive | inactive | inactive | inactive | inactive | inactive | inactive | inactive | inactive | inactive | inactive | inactive | inactive | inactive | inactive | inactive | inactive | inactive | inactive | 
O=C(C(=O)c1ccccc1)c1ccccc1 | inactive | inactive | inactive | inactive | inactive | inactive | inactive | inactive | inactive | inactive | inactive | inactive | inactive | inactive |  | inactive | inactive | inactive | inactive | 
CC(C)N=C=NC(C)C | inactive | inactive | inactive | inactive | inactive | inactive | inactive | inactive | inactive | inactive | inactive | inactive | inactive | inactive |  | inactive |  | inactive | inactive | 
C=Cc1ccccn1 | inactive | inactive | inactive | inactive | inactive | inactive | inactive | inactive | inactive | inactive | inactive | inactive | inactive | inactive | inactive | inactive |  | inactive | inactive | 
COC(=O)C1=C(C)NC(C)=C(C(=O)OCCN(C)Cc2ccccc2)C1c1cccc([N+](=O)[O-])c1 (stereo not given) | 30.5 µM (active) | inactive | inactive | inactive |  |  |  | inactive |  | inactive | inactive | 1.32 µM (active) and inactive | inactive |  | inactive | inactive |  | inactive | inactive | inactive
Clc1ccc2c(c1)Nc1ccccc1S2 | inactive | inactive | inactive | inactive | inactive | inactive | inactive | inactive | inactive | inactive | inactive | inactive | inactive | inactive | inactive | inactive |  |  |  | 
O=C(O)/C=C/C(=O)O | inactive | inactive | inactive | inactive |  |  |  |  |  | inactive |  | inactive | inactive | inactive | inactive | inactive | inactive | inactive | inactive | inactive
O=C(C(=O)c1ccco1)c1ccco1 | inactive | inactive | inactive | inactive | inactive | inactive | inactive | inactive | inactive | inactive | inactive | inactive | inactive | inactive | inactive | inactive |  | inactive |  | 
